# Assay results taken from publication PMC9911399, “Two distinct binding modes provide the RNA-binding protein RbFox with extraordinary sequence specificity”.
# Positions count from the first letter of the chain named. In all, about 16,000 sequences were measured (“ka relative to ugcaugu”: median about 0.0091, highest 2% from about 0.032 on). The sample as a whole holds a higher share of the highest values than the screen did.
# T1: RBFOX1 RRM (Homo sapiens, UniProt Q9NWB1 109-208)
# T1 sequence: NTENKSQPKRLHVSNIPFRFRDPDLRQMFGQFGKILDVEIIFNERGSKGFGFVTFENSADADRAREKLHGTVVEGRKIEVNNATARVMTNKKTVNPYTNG
# B1: CGCAUAC (DNA:RNA)
# RNA: GGGAGACCGGAAUUCAGAUUGUCCCGCAUACUUAAAUCCCGUCGUAGCCACCA
# DNA 1: CAATCTGAATTCCGGTCTCCC
# DNA 2: TGGTGGCTACGACGGGATT
# B2: AUGCGCC (DNA:RNA)
# RNA: B1 RNA with C25A, G26U, C27G, A28C, U29G, A30C
# DNA 1: CAATCTGAATTCCGGTCTCCC
# DNA 2: TGGTGGCTACGACGGGATT
# B3: AACACCC (DNA:RNA)
# RNA: B1 RNA with C25A, G26A, U29C, A30C
# DNA 1: CAATCTGAATTCCGGTCTCCC
# DNA 2: TGGTGGCTACGACGGGATT
# B4: AAUUUUC (DNA:RNA)
# RNA: B1 RNA with C25A, G26A, C27U, A28U, A30U
# DNA 1: CAATCTGAATTCCGGTCTCCC
# DNA 2: TGGTGGCTACGACGGGATT
# B5: ACAGCCG (DNA:RNA)
# RNA: GGGAGACCGGAAUUCAGAUUGUCCACAGCCGUUAAAUCCCGUCGUAGCCACCA
# DNA 1: CAATCTGAATTCCGGTCTCCC
# DNA 2: TGGTGGCTACGACGGGATT
# B6: UGGGGCC (DNA:RNA)
# RNA: B5 RNA with A25U, C26G, A27G, C29G, G31C
# DNA 1: CAATCTGAATTCCGGTCTCCC
# DNA 2: TGGTGGCTACGACGGGATT
# B7: CUGGGCC (DNA:RNA)
# RNA: B5 RNA with A25C, C26U, A27G, C29G, G31C
# DNA 1: CAATCTGAATTCCGGTCTCCC
# DNA 2: TGGTGGCTACGACGGGATT
# B8: UGGGCCU (DNA:RNA)
# RNA: B5 RNA with A25U, C26G, A27G, G31U
# DNA 1: CAATCTGAATTCCGGTCTCCC
# DNA 2: TGGTGGCTACGACGGGATT
# B9: UGGGCCC (DNA:RNA)
# RNA: B5 RNA with A25U, C26G, A27G, G31C
# DNA 1: CAATCTGAATTCCGGTCTCCC
# DNA 2: TGGTGGCTACGACGGGATT
# B10: UGGGCCG (DNA:RNA)
# RNA: B5 RNA with A25U, C26G, A27G
# DNA 1: CAATCTGAATTCCGGTCTCCC
# DNA 2: TGGTGGCTACGACGGGATT
# B11: UGGCCGU (DNA:RNA)
# RNA: B5 RNA with A25U, C26G, A27G, G28C, C30G, G31U
# DNA 1: CAATCTGAATTCCGGTCTCCC
# DNA 2: TGGTGGCTACGACGGGATT
# B12: GACUUCU (DNA:RNA)
# RNA: B1 RNA with C25G, G26A, A28U, A30C, C31U
# DNA 1: CAATCTGAATTCCGGTCTCCC
# DNA 2: TGGTGGCTACGACGGGATT
# B13: UCCAGUC (DNA:RNA)
# RNA: B1 RNA with C25U, G26C, U29G, A30U
# DNA 1: CAATCTGAATTCCGGTCTCCC
# DNA 2: TGGTGGCTACGACGGGATT
# B14: UGGCAUA (DNA:RNA)
# RNA: B1 RNA with C25U, C27G, A28C, U29A, A30U, C31A
# DNA 1: CAATCTGAATTCCGGTCTCCC
# DNA 2: TGGTGGCTACGACGGGATT
# B15: GGCAUUG (DNA:RNA)
# RNA: B1 RNA with C25G, A30U, C31G
# DNA 1: CAATCTGAATTCCGGTCTCCC
# DNA 2: TGGTGGCTACGACGGGATT
# B16: CGGCAUG (DNA:RNA)
# RNA: B1 RNA with C27G, A28C, U29A, A30U, C31G
# DNA 1: CAATCTGAATTCCGGTCTCCC
# DNA 2: TGGTGGCTACGACGGGATT
# B17: AGGCAUA (DNA:RNA)
# RNA: B5 RNA with C26G, A27G, G28C, C29A, C30U, G31A
# DNA 1: CAATCTGAATTCCGGTCTCCC
# DNA 2: TGGTGGCTACGACGGGATT
# B18: GGCAUGU (DNA:RNA)
# RNA: B1 RNA with C25G, A30G, C31U
# DNA 1: CAATCTGAATTCCGGTCTCCC
# DNA 2: TGGTGGCTACGACGGGATT
# B19: ACCGGCA (DNA:RNA)
# RNA: B5 RNA with A27C, C29G, G31A
# DNA 1: CAATCTGAATTCCGGTCTCCC
# DNA 2: TGGTGGCTACGACGGGATT
# B20: AUGUCGU (DNA:RNA)
# RNA: B5 RNA with C26U, A27G, G28U, C30G, G31U
# DNA 1: CAATCTGAATTCCGGTCTCCC
# DNA 2: TGGTGGCTACGACGGGATT
# B21: UGGCAUC (DNA:RNA)
# RNA: B1 RNA with C25U, C27G, A28C, U29A, A30U
# DNA 1: CAATCTGAATTCCGGTCTCCC
# DNA 2: TGGTGGCTACGACGGGATT
# B22: GUCAUGU (DNA:RNA)
# RNA: B1 RNA with C25G, G26U, A30G, C31U
# DNA 1: CAATCTGAATTCCGGTCTCCC
# DNA 2: TGGTGGCTACGACGGGATT
# B23: AGGCAUC (DNA:RNA)
# RNA: B1 RNA with C25A, C27G, A28C, U29A, A30U
# DNA 1: CAATCTGAATTCCGGTCTCCC
# DNA 2: TGGTGGCTACGACGGGATT
# B24: UGGCAUG (DNA:RNA)
# RNA: B5 RNA with A25U, C26G, A27G, G28C, C29A, C30U
# DNA 1: CAATCTGAATTCCGGTCTCCC
# DNA 2: TGGTGGCTACGACGGGATT
# B25: AGGCAUG (DNA:RNA)
# RNA: B5 RNA with C26G, A27G, G28C, C29A, C30U
# DNA 1: CAATCTGAATTCCGGTCTCCC
# DNA 2: TGGTGGCTACGACGGGATT
# B26: GUGCGUA (DNA:RNA)
# RNA: GGGAGACCGGAAUUCAGAUUGUCCGUGCGUAUUAAAUCCCGUCGUAGCCACCA
# DNA 1: CAATCTGAATTCCGGTCTCCC
# DNA 2: TGGTGGCTACGACGGGATT
# B27: CGUGGAA (DNA:RNA)
# RNA: B1 RNA with C27U, A28G, U29G, C31A
# DNA 1: CAATCTGAATTCCGGTCTCCC
# DNA 2: TGGTGGCTACGACGGGATT
# B28: CCCGACG (DNA:RNA)
# RNA: B5 RNA with A25C, A27C, C29A
# DNA 1: CAATCTGAATTCCGGTCTCCC
# DNA 2: TGGTGGCTACGACGGGATT
# B29: CGAGUCG (DNA:RNA)
# RNA: B5 RNA with A25C, C26G, C29U
# DNA 1: CAATCTGAATTCCGGTCTCCC
# DNA 2: TGGTGGCTACGACGGGATT
# B30: UCGCCGA (DNA:RNA)
# RNA: B26 RNA with G25U, U26C, G29C, U30G
# DNA 1: CAATCTGAATTCCGGTCTCCC
# DNA 2: TGGTGGCTACGACGGGATT
# B31: AAGUACG (DNA:RNA)
# RNA: B5 RNA with C26A, A27G, G28U, C29A
# DNA 1: CAATCTGAATTCCGGTCTCCC
# DNA 2: TGGTGGCTACGACGGGATT
# Molecular target: T1, RBFOX1 RRM
# Assay: EMSA; HiTS-Eq, 1 nM pool, 10 min; buffer printed only for the single-RNA assays: 10 mM Tris pH 7.5, 150 mM NaCl, 3.4 mM EDTA, 0.001% NP-40, 30 C
# Settings: tags: His6 N-terminal (pET28a); label: 5' 32P
# In short: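 Relative association constants, normalised to the cognate motif, were derived by comparing read counts of each RNA species with those of the control reaction. The RNA sequenced was the free fraction, separated by 8% native PAGE after a 10 min equilibration in 50 µL of 1 nM 5′-radiolabelled RNA (7 randomized nucleotides) with increasing concentrations of purified wild-type or mutant RbFox RRM.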
row,Binder,binding signal
1,B1,0.0068 KA relative to UGCAUGU
2,B2,0.0101 KA relative to UGCAUGU
3,B3,0.000265 KA relative to UGCAUGU
4,B4,0.00788 KA relative to UGCAUGU
5,B5,0.00101 KA relative to UGCAUGU
6,B6,0.0345 KA relative to UGCAUGU
7,B7,0.0274 KA relative to UGCAUGU
8,B8,0.0237 KA relative to UGCAUGU
9,B9,0.0266 KA relative to UGCAUGU
10,B10,0.0335 KA relative to UGCAUGU
11,B11,0.023 KA relative to UGCAUGU
12,B12,0.0118 KA relative to UGCAUGU
13,B13,0.00851 KA relative to UGCAUGU
14,B14,0.0137 KA relative to UGCAUGU
15,B15,0.0108 KA relative to UGCAUGU
16,B16,0.573 KA relative to UGCAUGU

row,Binder,binding signal
1,B17,0.00927 KA relative to UGCAUGU
2,B18,0.426 KA relative to UGCAUGU
3,B19,0.00809 KA relative to UGCAUGU
4,B20,0.0142 KA relative to UGCAUGU
5,B21,0.0211 KA relative to UGCAUGU
6,B22,0.0129 KA relative to UGCAUGU
7,B23,0.0123 KA relative to UGCAUGU
8,B24,0.696 KA relative to UGCAUGU
9,B25,0.662 KA relative to UGCAUGU
10,B26,0.0121 KA relative to UGCAUGU
11,B27,0.0142 KA relative to UGCAUGU
12,B28,0.0192 KA relative to UGCAUGU
13,B29,0.0112 KA relative to UGCAUGU
14,B30,0.0122 KA relative to UGCAUGU
15,B31,0.0114 KA relative to UGCAUGU
